HSP90 inh = inhibitors of HSP90 luciferase refolding in rabbit reticulocyte lysate | luciferase refolding luminescence, 3 h | inhibition, % at 5.6 µM | 290,000 tested, 0.91% active;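 active = inhibition above the screen-wide mean plus 3 SD, computed separately per campaign, cut at about 16% in these data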;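 note: 0% = DMSO wells and 100% = 60 µM geldanamycin wells; inhibitors lower the luminescence because luciferase stays unfolded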
TROY signal inh = blocks TROY-dependent signaling in reporter cells; 360,000 tested, 0.98% active; inhibition, % at 10 µM; AID 1347056; Q293 LMP1-TROYcd NF-kB luciferase reporter, 4 h;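 active = compounds whose plate-normalised and pattern-corrected inhibition of the luciferase reporter signal at the single screening dose is 50% or more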
LGR2 antag = blocks bursicon-induced cAMP signaling via Drosophila LGR2. 380,000 tested, 0.35% active. inhibition, % at 9.99 µM. HEK293 LGR2, CRE-luciferase, bursicon-stimulated, 4 h. AID 720647;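 active = drop in luminescence signal, shown as inhibition above about 50% in the replicate tests, limit read from the data, passing the limit was not always enough; inconclusive = probably only some replicates passing the limit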;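 note: agonist challenge used bursicon conditioned medium at about half maximal strength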
TWEAK-Fn14 inh = inhibitors of TWEAK-Fn14 interaction signaling. AID 1159606. 360,000 tested, 2% active. inhibition, % at 10 µM. TWEAK-stimulated Fn14 reporter cells, luciferase luminescence, 8 h; in the data active = inhibition above about 50%
* hit, by the source's call; ? = inconclusive; . = no result given. The list is not random: actives were taken first. Their share in the collection is about 2.2%.

SMILES	HSP90 inh	TROY signal inh	LGR2 antag	TWEAK-Fn14 inh
COc1ccccc1/C=C/C=N/n1c(C2CCCCC2)n[nH]c1=S	-2	69*	5	34
COc1ccc(C(CC(=O)c2ccc(C)cc2)C(C#N)C#N)cc1OC (stereo unspecified)	-3	20	53*	88*
COc1cccc(CNc2ccc(C)c(Cl)c2)c1	0	-32	-27	-10
CCOc1c(Cl)cc(/C=N/NC(N)=S)cc1OC	4	13	-29	52*
O=C(Cn1ccccc1=S)c1ccc(Cl)c(Cl)c1	.	17	5	8
Cc1noc(C)c1NC(=O)N(C)C[C@H]1Oc2ccc(NC(=O)Cc3cn(C)c4ccccc34)cc2C(=O)N([C@H](C)CO)C[C@H]1C	.	.	0	.
CCOC(=O)C(=Cc1ccc(Br)cc1)C(=O)OCC	6	28	19	59*
COc1ccc(/C=C2\SC(=O)N(CCNC(=O)Cn3[nH]c(=O)c4ccccc4c3=O)C2=O)cc1	.	35	-20	51*
COc1ccc2c(c1)c(/C=N/Nc1nc3ccccc3[nH]1)c(C)n2C	6	54*	59*	88*
CC(=O)N(C)c1ccc(C=C2C=Cc3ccccc32)cc1	.	71*	4	79*
C[C@@H]1CN([C@H](C)CO)S(=O)(=O)c2ccc(C#CC3CC3)cc2O[C@@H]1CN(C)C(=O)c1cccnc1	.	.	3	.
O=C(NC(c1ccccc1)c1ccc2ccccc2n1)C1CCN(CCOc2ccc(Cl)cc2)CC1 (stereo unspecified)	.	11	-1	92*
COc1cc2c(cc1OC)/C(=C/c1ccc(Cl)cc1)C(=O)OC2	3	50*	20	25
Cc1ccc(-c2nc(-c3ccncc3)no2)cc1	9	-26	-63	40
CC(Nc1ccc2c(c1)OCCO2)C(=O)Nc1ccc2c(c1)OCO2 (stereo unspecified)	-5	50*	5	59*
CC(=O)N(C)C[C@@H]1Oc2cc(C3=CCCCC3)ccc2S(=O)(=O)N([C@@H](C)CO)C[C@@H]1C	.	.	18	.
Cc1ccc(CNC(=S)NCc2ccncc2)cc1	4	28	31	14
CN(c1ccccc1)S(=O)(=O)c1cccc(NC(=O)c2ccc3ncsc3c2)c1	2	63*	8	76*
CO[C@H]1CN(C)C(=O)c2ccc(NC(=O)C3CC3)cc2OC[C@H](C)N(Cc2nccs2)C[C@@H]1C	.	.	10	.
COc1ccc(/C=C/C(=O)OC2CCCN(C)C2)cc1 (stereo unspecified)	10	-24	-10	-7
O=C(OCc1ccc(COC(=O)c2ccc(O)cc2)cc1)c1ccc(O)cc1	-1	61*	.	25
COc1ccc(/C=C2\SC(=O)N(CCCC(=O)Nc3ccc(C(=O)O)cc3)C2=O)cc1	.	73*	0	83*
Cc1ccc2nc(-c3ccc(SCC(=O)N4CCc5ccccc54)nc3)[nH]c2c1	-3	-60	-56	53*
N#C[C@@H]1[C@@H](c2ccc(C#CC3CCCCC3)cc2)[C@H](CO)N1C(=O)c1cccc(F)c1	.	.	-4	.
O=C(NC1Cc2ccccc2C1)[C@@H]1[C@@H](CO)[C@@H]2Cn3c(cccc3=O)[C@H]1N2C(=O)CC1CC1	.	.	-5	.
SMILES	HSP90 inh	TROY signal inh	LGR2 antag	TWEAK-Fn14 inh
O=C(NCCN1C(=O)S/C(=C\c2ccc(Cl)c(Cl)c2)C1=O)c1ccc2c(c1)C(=O)N(Cc1ccncc1)C2=O	-3	-23	12	58*
NC(=O)CC(NC(=O)c1ccccc1)c1ccc(N2CCC(Cc3ccccc3)CC2)c([N+](=O)[O-])c1 (stereo unspecified)	5	55*	-11	43
COc1ccc(/C=C/c2nc(N)nc(-c3ccccc3O)n2)cc1	-2	-74	-30	6
C[C@H](CO)N1C[C@H](C)[C@@H](CN(C)C(=O)C2CCCCC2)OCCCC[C@H](C)Oc2ccc(NC(=O)Nc3ccccc3)cc2C1=O	.	.	1	.
CC(=O)N1[C@H](CO)[C@@H](c2ccccc2)[C@@H]1CNC(=O)CN1CCOCC1	.	.	-2	.
CN(C)C(=S)c1ccc(N(C)C)cc1	1	8	-8	-14
O=C(O)CCC(=O)NNC(=O)COc1ccc(Cl)cc1Cl	0	-7	-11	-19
O=c1c(Br)ccc(Br)cc1Br	.	-34	19	104*
C/C(=N\Nc1ccc(Cl)c(C(=O)O)c1)c1cccs1	-2	-2	-21	-4
Cc1ccsc1/C=N/NC(=O)Cc1ccc(Cl)cc1	8	-1	-9	90*
COCc1cc(=O)[nH]c(Nc2nc3ccc(C)cc3o2)n1	-1	-24	.	106*
Cn1c(=O)c2c(ncn2CCC(=O)N/N=C/c2ccccc2)n(C)c1=O	3	-1	3	1

Screens (PubChem BioAssay)
